Source: PubChem (The Scripps Research Institute Molecular Screening Center)
A selection: hits, their analogues and other compounds. The true share with any hit is near 3.5%.
TEAD-YAP block: TEAD-YAP interaction inhibition | 1.4% of 640,000 active | HEK-TIYL cells, TEAD-Gal4/YAP UAS-luciferase luminescence | inhibition, % at 9.12 µM | AID 1259422; in the data active = inhibition above about 32%
GPR151 activ: activators of human GPR151; Q8TDV0; PathHunter beta-arrestin GPR151 cells, luminescence; activation, % at 11.2 µM; 1% of 650,000 active; in the data active = activation above about 4.9%
MITF inh: blocks human microphthalmia-associated transcription factor; O75030; AlphaScreen MITF homodimerization, bead proximity signal; 0.91% of 650,000 active; inhibition, % at 2.6 µM; in the data active = inhibition above about 50%
Target sequence (O75030 whole entry, looked up): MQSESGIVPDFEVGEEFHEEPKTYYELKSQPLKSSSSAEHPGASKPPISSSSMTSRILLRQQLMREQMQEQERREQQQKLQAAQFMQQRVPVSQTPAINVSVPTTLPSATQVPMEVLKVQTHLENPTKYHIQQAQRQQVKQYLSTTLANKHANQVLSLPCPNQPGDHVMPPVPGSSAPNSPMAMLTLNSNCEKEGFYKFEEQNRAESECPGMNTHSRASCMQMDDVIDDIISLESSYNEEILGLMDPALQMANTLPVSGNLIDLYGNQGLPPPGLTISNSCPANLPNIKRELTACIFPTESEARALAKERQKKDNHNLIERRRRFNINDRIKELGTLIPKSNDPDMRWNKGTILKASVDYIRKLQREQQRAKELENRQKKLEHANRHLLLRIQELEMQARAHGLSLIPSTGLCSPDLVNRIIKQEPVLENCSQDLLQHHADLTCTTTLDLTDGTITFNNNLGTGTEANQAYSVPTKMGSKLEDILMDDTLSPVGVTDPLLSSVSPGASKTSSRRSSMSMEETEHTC
FBW7 activator: human FBW7 E3 ligase activation, primary screen; Q969H0; AlphaScreen FBW7–phospho-cyclin E peptide binding, activator screen; normalized activity (activation), % at 26.1 µM; 0.13% of 650,000 active; AID 1259310; in the data active = normalized activity above about 1.9%;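 note: purified mutant Fbw7 with reduced substrate affinity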
Each line names hits and unclear results; the compound was inactive in the other large screens.

O=C(/C=C/c1ccco1)Nc1nnc(Cc2ccc(F)cc2)s1	TEAD-YAP block 55
O=C(CSc1ncn[nH]1)Nc1ccc(-c2nc3ccccc3s2)cc1	TEAD-YAP block 52.5
Cc1[nH]c(=O)[nH]c(=O)c1S(=O)(=O)N1CCCC(C(=O)Nc2cccc(F)c2)C1 (stereo not given)	none
CC(C)(C)C1CCC(OC(=O)Nc2ccccc2)CC1 (stereo not given)	none
CCCOc1ccc(C(=O)NC(=S)Nc2ccccn2)cc1	TEAD-YAP block 51
CC(C)NC(=O)CSc1nc2ccccc2n1CC(=O)N1CCCCC1	none
Cc1cc(C(=O)N(CCn2cccn2)c2nc3c(F)cccc3s2)on1	none
CC(C)(C)c1cc(/C=N\NC(=O)c2cnccn2)cc(C(C)(C)C)c1O	none
O=C(CSc1nc2ccccc2c(=O)n1NC(=O)c1ccc(F)cc1)NC1CCCCC1	none
Cc1ccc(/C=N/NC(=O)CCc2c(C)n[nH]c2C)cc1	TEAD-YAP block 32.8
Cc1ccc(OCC(=O)Oc2cccc(NC(=O)c3ccccc3Cl)c2)cc1C	TEAD-YAP block 61
O=C(Nc1ccc(I)cc1)c1cc([N+](=O)[O-])ccc1Cl	TEAD-YAP block 38.2
O=C(NNC(=O)C1(c2ccc(Cl)cc2)CCCC1)Nc1ccccc1	none
N[C@H]1CC[C@@H](C(=O)Nc2ccc3cnccc3c2)C1	TEAD-YAP block 36.3
O=C(/C=C\Nc1ccccc1[N+](=O)[O-])c1ccc(F)cc1	TEAD-YAP block 43
NC(=O)c1ncsc1Nc1ccnc(Nc2ccc(N3CCOCC3)cc2)c1	none
CCOC(=O)c1sc(=S)n(-c2cc(Cl)ccc2OC)c1N	none
Cc1cc2nc(-c3ccc(NC(=O)c4ccc(C)c([N+](=O)[O-])c4)cc3)oc2cc1C	none
O=[N+]([O-])c1ccc(CN2CCN(c3cccc(Cl)c3)CC2)o1	none
CC1=CC(C)(C)N2C(=O)C(=O)c3cc(OS(=O)(=O)c4ccc(C)cc4)cc1c32	none
O=C(COc1ccccc1)Nc1ccc(N2CCC(NCc3ccccc3)CC2)cc1	TEAD-YAP block 33.6
Oc1c(C(Nc2ccccn2)c2cccnc2)cc(Cl)c2cccnc12 (stereo not given)	TEAD-YAP block 57.5, MITF inh 84.8
O=C(Nc1noc2ncccc12)c1ccccc1Cl	TEAD-YAP block 94.4
O=C(CCn1c(=O)oc2ccccc21)NC1CCCCC1	none
CC(C)OCCCNC(=O)c1cc(-c2cccs2)nc2ccccc12	TEAD-YAP block 36
CN(C)c1ccc(CN2CCN(Cc3ccc4c(c3)OCO4)CC2)cc1	MITF inh 52.8
Cn1c(CS(=O)(=O)c2ccccc2)c(C#N)c2ccccc21	TEAD-YAP block 34.4
COc1ccc(C(NC(=O)c2cccc(OC)c2)c2cc(Cl)c3cccnc3c2O)cc1 (stereo not given)	none
COc1ccc(C(=O)n2c(=S)nc3ccccn32)cc1	TEAD-YAP block 74
N/C(=N\S(=O)(=O)c1ccc(Cl)cc1)c1ccccc1	none
